# Hit rate of the full screen: of about 370,000 compounds, about 400 (0.11%) were called active.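 How the source made its calls: active means activation at 10 µM reaching about 35% in either raw or pattern-adjusted values (limit read from the data); inactive means the rest.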 The sample as a whole holds a higher share of actives than the screen did.
# Biological target: Atrial natriuretic peptide receptor 2 (Homo sapiens) (UniProt P20594)
# Experiment: human GC-B receptor activators, primary screen, HEK293 GC-B cells, cGMP TR-FRET, EC30 CNP (AID 1920062)
# Conditions: at 10 µM, active compounds read high, 0% at EC30 CNP, 100% saturating CNP
# Sequence of Atrial natriuretic peptide receptor 2 (Homo sapiens) (P20594 whole entry, looked up): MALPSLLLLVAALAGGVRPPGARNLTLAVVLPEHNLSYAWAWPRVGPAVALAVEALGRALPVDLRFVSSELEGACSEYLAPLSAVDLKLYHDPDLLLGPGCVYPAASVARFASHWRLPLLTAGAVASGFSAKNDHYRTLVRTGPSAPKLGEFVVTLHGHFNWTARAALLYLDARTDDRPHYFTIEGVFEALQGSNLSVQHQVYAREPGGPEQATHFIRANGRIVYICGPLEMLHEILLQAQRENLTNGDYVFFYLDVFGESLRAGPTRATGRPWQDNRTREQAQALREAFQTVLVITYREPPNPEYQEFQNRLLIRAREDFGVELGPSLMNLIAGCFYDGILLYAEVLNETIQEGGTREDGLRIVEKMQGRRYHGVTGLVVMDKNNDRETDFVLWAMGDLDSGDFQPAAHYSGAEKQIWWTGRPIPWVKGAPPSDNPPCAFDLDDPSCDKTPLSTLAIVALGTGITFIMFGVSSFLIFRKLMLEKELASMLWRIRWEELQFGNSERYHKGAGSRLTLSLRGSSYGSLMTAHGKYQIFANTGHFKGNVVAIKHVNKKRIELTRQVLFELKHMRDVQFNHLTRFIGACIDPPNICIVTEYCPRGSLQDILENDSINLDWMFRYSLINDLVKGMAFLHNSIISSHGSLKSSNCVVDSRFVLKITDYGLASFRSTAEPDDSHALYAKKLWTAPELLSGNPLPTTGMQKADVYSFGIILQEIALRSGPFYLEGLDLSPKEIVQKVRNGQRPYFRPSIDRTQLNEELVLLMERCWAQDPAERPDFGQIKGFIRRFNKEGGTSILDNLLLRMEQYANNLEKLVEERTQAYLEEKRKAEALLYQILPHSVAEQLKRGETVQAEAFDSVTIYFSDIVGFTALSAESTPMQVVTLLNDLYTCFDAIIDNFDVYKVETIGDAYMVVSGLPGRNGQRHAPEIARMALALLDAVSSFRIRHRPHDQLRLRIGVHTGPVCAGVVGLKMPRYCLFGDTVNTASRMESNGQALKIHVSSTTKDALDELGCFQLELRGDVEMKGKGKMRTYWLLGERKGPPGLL
row,SMILES,activation
1,CC(=O)Nc1cc(-c2ccccc2F)cn2c(-c3cccc(C(F)(F)F)c3)cnc12,3.33% (inactive)
2,N#Cc1ccc(OCCN2C(=O)NC3(CCSC3)C2=O)cc1 (stereo not given),1.75% (inactive)
3,CCCCCN(C(=O)NC(=O)Nc1ccccc1OC)S(C)(=O)=O,0.44% (inactive)
4,COc1ccc(S(=O)(=O)N2CCOCC2)cc1NC(=O)CSc1cc(C)ccc1C,-3.41% (inactive)
5,CS(=O)(=O)N(CC(=O)Nc1ccc(F)cc1)C1CCCCC1,0.74% (inactive)
6,CCCN=C1NC(=O)C(CC(=O)NCCc2ccc(OC)c(OC)c2)S1 (stereo not given),-2.43% (inactive)
7,CC(C)COC(=O)c1ccc(NC(=O)C2C3C=CC(C3)C2C(=O)O)cc1 (stereo not given),6.16% (inactive)
8,O=C(NCc1ccc2c(c1)OCO2)c1sccc1Br,8.92% (inactive)
9,COc1cccc(COC(=O)C2CCN(S(=O)(=O)c3cccs3)CC2)c1OC,1.88% (inactive)
10,O=C(Nc1ccc(Br)cc1)c1cccc(NC(=O)C2C3CC4OC(=O)C2C4C3)c1 (stereo not given),-4.37% (inactive)
11,Cc1ccc(/C=C(\C#N)C(=O)Nc2cccc3ncccc23)o1,-4.94% (inactive)
12,COc1ccccc1C(=O)C(O)c1ccccc1OC (stereo not given),4.06% (inactive)
13,CC(=O)Nc1cc(-c2cccc(CO)c2)cn2c(-c3cccc(C(F)(F)F)c3)cnc12,36.8% (active)
14,Cc1c2cnn(CC(=O)NCc3ccccn3)c(=O)c2c(C)n1Cc1ccc(Cl)cc1,0.59% (inactive)
15,COC(=O)[C@@H]1C[C@@]2(O)[C@@H](O)[C@@H](O)[C@@H](O)C[C@H]2N1Cc1ccc(C)s1,-2.84% (inactive)
16,O=C(Nc1ccccc1Cl)NC1(C(=O)N2CCOCC2)CCCCC1,0.64% (inactive)
17,O=C1CC(=O)Nc2cc(S(=O)(=O)N3CCN(c4cccc(C(F)(F)F)c4)CC3)ccc2N1,1.05% (inactive)
18,Cc1ccc(C(=O)COC(=O)CCCC(=O)NC2CCCCC2)cc1[N+](=O)[O-],-3.79% (inactive)
19,C[C@H]1NS(=O)(=O)c2cc(Cl)ccc2O[C@@H]1c1ccccc1,1.13% (inactive)
20,COc1cc(CNc2ncn[nH]2)ccc1OCc1ccccc1C,-2.6% (inactive)
21,CCCOc1ccc(CN(CCO)CCO)cc1C(=O)OC,3.92% (inactive)
22,CS(=O)(=O)N(CC(=O)N1CCN(c2cccc(Cl)c2)CC1)c1ccccc1,-0.13% (inactive)
23,O=C(OCC(=O)N1CCCCCC1)c1cnc(Cl)c(Cl)c1,4.57% (inactive)
24,CCOc1c(Br)cc(/C=C2\C(=O)N(CCC#N)N=C2C)cc1OC,51.6% (active)
25,CC[C@]1(C(=O)OC)[C@H]2C(=O)N(C)C(=O)[C@H]2[C@H]2CN(C)C(=NCc3ccccc3)N21,-1.82% (inactive)
26,O=C(CSc1n[nH]c(=O)n1-c1ccccc1)Nc1ccccc1C(F)(F)F,-2.36% (inactive)
27,Nc1c(C(=O)NCc2ccccc2)sc2nc3c(cc12)C(=O)CCC3,41.5% (active)
28,O=C(NCCc1ccco1)c1nn(Cc2ccccc2)c(=O)c2ccccc12,49.5% (active)

row,SMILES,activation
1,CC(=O)Nc1ccc(Nc2ncnc3c2nnn3Cc2ccccc2Cl)cc1,-5.33% (inactive)
2,COc1ccccc1NC(=O)CSc1nnc(Cn2nnc(-c3ccccc3)n2)n1-c1ccccc1,-7.79% (inactive)
3,COC(=O)c1ccc2nc(C3CCCCC3)c(Cc3cccc(F)c3)n2c1,3.29% (inactive)
4,CC(=O)Nc1cccc(-c2cc(NC(C)=O)c3ncc(-c4ccccc4)n3c2)c1,5.87% (inactive)
5,CC(C)n1c(-c2ccncc2)n[nH]c1=S,5.74% (inactive)
6,CCOc1ccccc1N1CCN(C(=S)Nc2ccc(S(N)(=O)=O)cc2)CC1,0.9% (inactive)
7,COc1ccc(OC)c(-n2nnnc2SCC(=O)Nc2cc(C)ccc2OC)c1,-3.61% (inactive)
8,CCN(CC)C(=O)Cn1cc(S(=O)(=O)CC(=O)NCc2ccc3c(c2)OCO3)c2ccccc21,2.01% (inactive)
9,O=C(CCCCCCCC(=O)N1CCCCC1)N1CCCCC1,2.66% (inactive)
10,CCN(C(=O)COC(=O)c1ccc(COc2ccc3c(C)cc(=O)oc3c2)cc1)C1CCS(=O)(=O)C1 (stereo not given),-1.49% (inactive)
11,NC(=O)NC(=O)C(OC(=O)CCNS(=O)(=O)c1ccccc1)c1ccccc1 (stereo not given),0.79% (inactive)
12,COC(=O)c1ccc2ccccc2c1OC1OC(CO)C(O)C(O)C1NC(C)=O (stereo not given),1.14% (inactive)
13,COc1ccc(-n2c(SCC(=O)Nc3ccc4c(c3)OCCO4)nnc2-c2ccc(Cl)cc2)cc1,-4.33% (inactive)
14,COc1ccc(OC)c(NC(=O)c2cnn(-c3ccccc3Cl)c2NC(=O)c2ccco2)c1,-0.32% (inactive)
15,CN(Cc1cccnc1)C(=O)c1cc(COc2ccc3ncccc3c2)on1,0.47% (inactive)
16,CCN(Cc1ccccc1)C(=O)CCS(=O)(=O)c1ccc2c(c1)oc(=O)n2C,4.57% (inactive)
17,Cc1oc2nc(SCC(=O)Nc3ccc(S(N)(=O)=O)cc3)nc(NC(=O)c3ccccc3)c2c1C,-7.74% (inactive)
18,CCOCCCNC(=O)C(NC(=O)c1ccc(=O)[nH]c1)c1ccc(Cl)cc1 (stereo not given),-0.69% (inactive)
19,COC(=O)Cc1c(-c2[nH]c3ccccc3c2CC(=O)OC)[nH]c2ccccc12,36.5% (active)
20,N#Cc1ccccc1S(=O)(=O)N1CCN(Cc2c(O)ccc3ccccc23)CC1,2.67% (inactive)
21,Cn1c(CC2Sc3ccccc3NC2=O)nnc1SCC(=O)c1ccc(Cl)cc1 (stereo not given),-0.22% (inactive)
22,NC(=O)C[n+]1cccc(C(N)=O)c1,-0.67% (inactive)
23,CC1(C)OC(=O)C2=C(C[C@@H](C3CC3)O[C@H]2CCc2cccc(Cl)c2)O1,3.35% (inactive)
24,CC(=O)Nc1ccc(NC(=O)CSc2nnnn2-c2ccccc2F)cc1,-2.78% (inactive)
25,COc1ccc(CNC(=O)COC(=O)CCS(=O)(=O)c2ccc(C)cc2)cc1OC,-7.76% (inactive)
26,Cc1ccc(C(=O)N2CCCC(c3ccccc3)=N2)cc1,2.95% (inactive)
27,CC1(C)O[C@@H]2[C@H](O1)[C@@H](COS(=O)(=O)O)O[C@H]2n1cnc2c(=O)[nH]cnc21,9.84% (inactive)

# — PubChem BioAssay AID1920062 (Sanford-Burnham Center for Chemical Genomics, 2024)
